Screens as filed in PubChem.
MazF activator: MazEF (E. coli) toxin RNase activation | FAM/BHQ RNA-DNA oligo cleavage fluorescence, 5 h | AID 504720 | activation, % at 20 µM | hit rate 0.32% among 350,000 | P0AE70; in the data active = activation above about 50%
Target sequence (P0AE70 whole entry, looked up): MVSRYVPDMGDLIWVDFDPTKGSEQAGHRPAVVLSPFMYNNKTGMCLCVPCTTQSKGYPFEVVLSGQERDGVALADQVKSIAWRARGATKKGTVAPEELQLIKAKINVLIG
PrP UTR inh: suppresses PrP 5' UTR mRNA reporter expression | cell-based PrP 5' UTR mRNA reporter, plate reader | inhibition, % (concentration not given with the values) | hit rate 0.35% among 340,000 | AID 488862; in the data active = inhibition above about 52%; note: 0 = median of the neutral control wells
DUSP3 inh: blocks human VHR1 dual specificity phosphatase. recombinant VHR phosphatase, pNPP absorbance. inhibition, % at 13.3 µM. hit rate 0.52% among 290,000. AID 1654; in the data active = inhibition above about 50%
Target sequence (P51452 whole entry, looked up): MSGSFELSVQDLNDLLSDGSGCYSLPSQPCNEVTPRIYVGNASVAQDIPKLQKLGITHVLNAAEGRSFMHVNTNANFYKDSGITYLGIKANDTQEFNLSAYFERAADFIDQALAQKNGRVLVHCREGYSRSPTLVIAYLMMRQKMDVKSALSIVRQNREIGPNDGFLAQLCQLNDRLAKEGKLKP
PfHsp40 rescue: rescue of PfHsp40-mediated yeast toxicity; S. cerevisiae expressing PfHsp40, growth rescue, ATP luminescence; hit rate 0.68% among 340,000; growth rescue, % at 12.5 µM; in the data active = growth rescue above about 28%, passing the limit was not always enough; inconclusive = no clear call, values can overlap the other calls;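 note: yeast W303a lacking pdr1 and pdr3 grown in galactose medium; growth measured after three days at 30 °C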
PrPC surface inh: cell surface PrPC inhibition, primary TR-FRET screen | P04156 | TR-FRET read-out | inhibition, % at 13.8 µM | hit rate 0.43% among 370,000 | AID 720596; in the data active = inhibition above about 24%; note: 0% = median of the test wells and 100% = reference compound wells
BJeLR lethal: BJeLR cell viability loss | inhibition, % (no concentration beside the values) | BJeLR (HRASV12) viability, CellTiter-Glo ATP luminescence, 48 h | hit rate 0.17% among 300,000; in the data active = inhibition above about 50%; inconclusive = no clear call, values can overlap the other calls
Active calls of the source: *; ? = inconclusive; / = no result shown. In the library only some 2.1% were active in any assay of this set; here they are far more common.

SMILES | MazF activator | PrP UTR inh | DUSP3 inh | PfHsp40 rescue | PrPC surface inh | BJeLR lethal
CC(=O)Nc1cc(Cl)c(N=Cc2ccc(O)cc2O)cc1Cl | 106* | -6 | 24 | 2 | -1 | 8
C#CCOCCOCCOCCNc1nc(N2CCN(C(=O)CCCCCCCCCCNC(=O)Cn3cc(CCCCCN)nn3)CC2)nc(N2CCN(C(=O)CCCCCCCCCCNC(=O)[C@H]([C@@H](C)CC)n3cc(CCCCN=C(N)N)nn3)CC2)n1 | -32 | 4 | / | 29* | / | /
COC(=O)c1ccc(-n2c(C)cc(C(=O)CSc3ccc(NC(C)=O)cc3)c2C)cc1 | 3 | -5 | -1 | 1 | 9 | 1
Cc1nc2ccc(NC(=O)Cc3ccc4c(c3)OCCO4)cc2s1 | 6 | 6 | -2 | 769* | 3 | 1
O=C(NCc1cccs1)C1CC(=O)N(Cc2ccccc2)C1 (configuration not stated) | 0 | 3 | / | -1 | 3 | /
Cn1cccc1/C=C1\CCC/C(=C\c2cccn2C)C1=O | 863* | -59 | 2 | 4 | -5 | -10
CN(CC(=O)Nc1ccccc1)CC(=O)Nc1ccccc1Cl | -8 | -31 | 0 | 1 | -2 | -6
O=C(CCC1CCCC1)Nc1ccc(C(=O)NCc2cccnc2)cc1 | 1 | -20 | 30 | 0 | -2 | 89*
CC(C)(C)OC(=O)N/N=C/c1ccc(N2CCOCC2)s1 | 226* | -44 | -7 | -1 | -9 | 4
Cc1ccc(C2(CCNCc3ccc(N(C)C)cc3)CCOC(C(C)C)C2)cc1 (configuration not stated) | 7 | -7 | 57* | 0 | 1 | 5
CCCN(Cc1ccccc1)C(=S)Nc1ccc(SC(F)F)cc1 | 1 | -26 | 37 | 1 | 3 | -4
COc1cc2c(cc1OC)C1=CC(=O)C(=O)N1C(C)(C)C2 | 55* | 3 | 30 | 0 | -4 | -4
CCOC(=O)c1c2c(n(-c3ccc(OC)cc3)c1C)C(=O)C(=O)c1ccccc1-2 | 8 | -43 | / | 85* | / | /
CCOc1ccc(-c2cc(N)n(S(=O)(=O)c3ccc(OC)c(OC)c3)n2)cc1 | -9 | -27 | 8 | 3 | 12 | 9
Nc1c(N2CCOCC2)cc(Cl)c2nonc12 | -3 | -13 | -1 | -1 | -28 | 2
O=C(Cn1ncn2c(cc3ccccc32)c1=O)NCCCc1ccccc1 | -3 | 1 | 14 | 0 | / | 5
CCCC(C)C(=O)Nc1ncc(S(=O)(=O)c2ccc([N+](=O)[O-])cc2)s1 (configuration not stated) | -4 | -2 | 1 | 0 | -15 | 2
Cc1cccc(N2C(=O)NC(=O)/C(=C/c3cc4c(cc3[N+](=O)[O-])OCO4)C2=O)c1 | 537* | -60 | 12 | 1 | -6 | 3
O=C(c1ccccc1F)N1CCN(c2ccccc2F)CC1 | 9 | -28 | 53* | 1 | -1 | 7
Cc1ccc(NC(=O)NNC(=O)c2cc3ccccc3cc2O)cc1 | -11 | -13 | 6 | 70* | 2 | 1
CCOc1ccccc1NC(=O)Nc1ccccn1 | -18 | -17 | 18 | 1 | -5 | -5
Cc1cc(OCC(=O)NCc2ccc(S(N)(=O)=O)cc2)c2c3c(c(=O)oc2c1)CCC3 | 72* | -20 | -2 | 0 | -10 | 2
CN(C)c1ccc(-c2ccnc3c2CC(C)(C(=O)Nc2cccc(Oc4ccccc4)c2)O3)cc1 (configuration not stated) | / | / | / | / | 6 | /
N#CC1=C(N)C(C#N)(C#N)[C@H](c2ccncc2)[C@H]2CN(C(=O)OCc3ccccc3)CC=C12 | 29 | -5 | 54* | -1 | -11 | 4
O=C(Nc1nc(-c2ccccc2)cs1)C1CCCCN1S(=O)(=O)c1ccc(Cl)cc1 (configuration not stated) | -11 | -3 | 2 | 0 | / | 6
O=[N+]([O-])c1cc2oc3c(c2c(C=NCc2ccncc2)c1O)CCCC3 | 7 | -13 | 5 | 48* | / | /
CCNc1oc(-c2ccccc2F)nc1S(=O)(=O)c1ccccc1 | 2 | -14 | 11 | 0 | / | -3
CCN(CC)c1nc2ccccc2nc1C(C#N)C(=O)NCCCOC (configuration not stated) | -9 | -2 | -8 | 0 | -12 | /
